Experimental data reported in PubChem BioAssay AID743262 (National Center for Advancing Translational Sciences (NCATS), 2014).
In all, about 1,300 compounds went through this assay and about 25 (2%) were called active. Another 9% or so got no clear call; they are omitted. This is one part of a sample in which actives are shown more often than they occur. The call rests on the fitted dose curve; in most records, active means well fitted activation curve with a large enough effect; inconclusive means small, poorly fitted or top-dose-only effect; inactive means flat fitted curve, though single readings scatter.

Biological target: Glucagon-like peptide 1 receptor (Homo sapiens) (UniProt P43220)
Sequence (P43220 whole entry, looked up): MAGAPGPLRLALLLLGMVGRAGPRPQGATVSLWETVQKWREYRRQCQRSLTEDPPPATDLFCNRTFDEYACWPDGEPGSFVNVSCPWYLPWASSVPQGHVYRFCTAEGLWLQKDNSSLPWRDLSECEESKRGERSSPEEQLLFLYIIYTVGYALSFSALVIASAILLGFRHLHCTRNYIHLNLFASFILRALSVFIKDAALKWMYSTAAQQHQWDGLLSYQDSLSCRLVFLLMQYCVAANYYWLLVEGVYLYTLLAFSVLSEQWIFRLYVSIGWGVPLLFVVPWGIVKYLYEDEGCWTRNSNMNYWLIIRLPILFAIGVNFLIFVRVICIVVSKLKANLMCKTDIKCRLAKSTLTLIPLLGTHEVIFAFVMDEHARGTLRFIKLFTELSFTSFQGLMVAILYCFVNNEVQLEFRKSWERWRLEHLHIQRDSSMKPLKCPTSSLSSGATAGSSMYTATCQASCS
Experiment: qHTS of GLP-1 Receptor Agonists: Hit Validation
Conditions: HEK293 GLP-1R, cAMP-response luciferase, 4-6 h; series mostly up to 46.1 µM
From the text: The overall goal of this project was to develop a novel assay for discovering small molecule ligands for class B1 G protein-coupled receptors (GPCRs). Very few agonists (or inverse agonists) with generally weak activity for this entire group of physiologically important receptors are known to date. To establish proof-of-principle that this critical bottleneck can be overcome with a suitable screening approach, our studies focused on the class B1 receptor for glucagon-like peptide-1 (GLP-1R), a potential therapeutic target for diabetes and neurodegenerative disease. The assay was developed in a "mix and measure" format using a cell-based functional readout. Toward this goal, stably transfected HEK293 cell clones were established that co-express (i) a cAMP-responsive luciferase reporter gene, and (ii) GLP-1Rs that upon ligand interaction either stimulate (agonists) or inhibit (inverse agonists) luciferase activity. In different cell lines to be used for screening, expressed GLP-1Rs are specifically optimized for high sensitivity detection of either weak agonists (hypersensitive receptor) or inverse agonists (constitutively active receptor mutant). In addition, control cell lines were developed that express either the cAMP-responsive reporter gene without recombinant GLP-1Rs (enabling initial exclusion of GLP-1R independent effects of candidate probes), or the reporter gene together with wild type GLP-1Rs (for confirmation of probe activity at this receptor), or the reporter gene in combination with the constitutively active orphan receptor GPR119 (enabling initial exclusion of GLP-1R independent inhibitory effects of candidate inverse agonists). To that end, this assay was optimized for 1536-well format and screened against the MLSMR. NIH Molecular Libraries Probe Production Network [MLPCN] NIH Chemical Genomics Center [NCGC] Grant: NS064851 PI Name: Martin Beinborn, Tufts Medical Center
In a white solid 1536-well plate, 6 uL of cells are dispensed in DMEM without phenol red, 10% Nu serum, and 1% pen-strep medium. The plates are then incubated for 12 hours at 37 deg C at 5% CO2 before 23 nL of compounds are added. After a 4-6 hr incubation at37 deg C and 5% CO2, 3 uL of detection reagent are added and after a 12 min incubation at RT, a luminescent read is obtained on the ViewLux.
Potency means the concentration at half of the fitted maximal effect.

Potency, active:
COc1ccc(C(=O)COC(=O)c2cc([N+](=O)[O-])ccc2N2CCOCC2)c(OC)c1 20.6 µM
Cc1nc(N2CCOCC2)c2cc(-c3ccccc3)sc2n1 8.2 µM
COc1ccc(OC)c(-c2nnc3n2N=C(c2ccc(OC)c(OC)c2)CS3)c1 1.64 µM
OC(c1ccccc1)c1nc(-c2csc3ccccc23)cs1 (stereo unspecified) 7.31 µM
COc1cc(-c2cnc3c(NC=O)cc(-c4ccccc4Cl)cn23)cc(OC)c1OC 5.8 µM
COc1ccc(C2=Nn3c(nnc3-c3ccccc3Cl)SC2)cc1OC1CCOC1 (stereo unspecified) 13 µM
COc1ccc(-c2cc(NC=O)c3ncc(-c4ccc(OC)c(OC)c4)n3c2)cc1 18.4 µM
CCN(CC)CC(=O)Nc1scc2c1c(=O)oc1ccccc12 8.2 µM
Nc1nnc(-c2cn(-c3ccccc3)nc2-c2ccccc2)o1 5.17 µM
COc1ccc(C2=Nn3c(nnc3-c3ccccc3OC)SC2)cc1OC 5.8 µM

Potency, inactive:
CC(=NNC(=S)Nc1ccc(C)cc1)c1ccccn1
COc1ccc(C(=O)c2cc([N+](=O)[O-])ccc2N2CCOCC2)cc1
Cc1ccccc1Nc1nc(N)nc(-c2oc3ccccc3c2C)n1
COc1ccc(Cc2noc(-c3ccc(OC)c(OC)c3)n2)cc1OC
COc1ccc(C2CC(c3ccc(OC)c(OC)c3)=NN2C(=O)c2ccccc2)cc1 (stereo unspecified)
CCN=C1S/C(=C\c2cn(CC)c3ccccc23)C(=O)N1CC
COc1cc(C#Cc2ccc3cc(CCO)oc(=O)c3c2)cc(OC)c1
C/C(=N\Nc1nc2ccccc2[nH]1)c1ccc(C)o1
COCCNc1nc(Nc2ccccc2Cl)c2sccc2n1
O=c1[nH]n(CC2COC3(CCCCC3)O2)c(=O)c2ccccc12 (stereo unspecified)
CCCOc1ccc2c(=O)c(-c3cc(C(=O)OC)oc3C)c(C)oc2c1
CCCCCCSC1=C(C#N)C(c2ccc(O)cc2)CC(=O)N1 (stereo unspecified)
COc1ccc(C(=O)NCC2(c3ccc(OC)c(OC)c3)CCCC2)cc1OC
COc1cc(SC)ccc1C(=O)Nc1ccccc1
COc1ccc(CCN(C)C/C=C/c2ccccc2[N+](=O)[O-])cc1OC
C=CCSc1nc2c(c(=O)[nH]c(=O)n2C)n1CC
C=CCOc1ccc(CNc2nccs2)cc1OCC
CCOC(=O)C1(C)CCCN(C(=O)c2cc(C)oc2C)C1 (stereo unspecified)
COc1ccc(CCN(C)C(=O)CCc2nnc(-c3ccccc3)o2)cc1OC
Cc1nc(N2CCOCC2)c2c(C)c(C(=O)Nc3ccccc3C(F)(F)F)sc2n1
CCCn1c2ccc(F)cc2c2nnc(SCCN3CCOCC3)nc21
COC(=O)c1ccc(Cn2nc(-c3cc(C)ccc3C)ccc2=O)cc1
Nc1nc2sc3c(c2c(=O)s1)CCCC3
c1cc2c(cc1C1=Nn3c(nnc3C3CCCCC3)SC1)OCO2
CCOC(=O)c1c(NC(=O)COC)sc(C)c1C
COc1cccc(OC)c1C(=O)Nc1ccc(C(=O)c2ccncc2)cc1
COc1ccc(C2=Nn3c(nnc3-c3ccccn3)SC2)cc1OC
Fc1ccccc1COc1ccc(Br)cc1CNCc1cccnc1
CCSc1cc(C)nc2c(-c3ccccc3)c(C)nn12
COc1cccc(C(C)(O)c2nc(-c3ccc(OC)c(OC)c3)cs2)c1 (stereo unspecified)
Clc1ccccc1Nc1nc(NCC2CC2)nc2ccsc12
Cc1cc(C)n(-c2nnc3n2N=C(c2c[nH]c4ccccc24)CS3)n1
Cc1ccc(NC(=O)Nc2ccc([N+](=O)[O-])cc2)nc1
O=C(Nc1ccccc1)OCc1cc(-c2ccccc2Cl)on1
O=C1CN(c2nc(-c3cccnc3)nc3sc4c(c23)CCCC4)CCN1
COc1cc2c(cc1OC)CN(C(=O)c1ccc(S(=O)(=O)N(C)c3ccccc3)cc1)CC2
CCOC(=O)c1cnc2c(c(C)nn2CC)c1NC1CC1
COc1ccc([N+](=O)[O-])cc1NS(=O)(=O)c1cc(C(=O)N2CCN(C)CC2)ccc1OC
COc1ccc(C2=NN(C(C)=O)C(c3cccs3)C2)cc1OC (stereo unspecified)
CN(C)c1ccc(N=Nc2ccccc2C(=O)OCC(=O)Nc2ccccc2C(F)(F)F)cc1
C=CCn1c2ccccc2c(=O)c2cc(C#CC3(O)CCCCC3)ccc21
COc1cc2c(cc1OC)CN(C(=O)c1ccc(N3CCCC3)c([N+](=O)[O-])c1)CC2
COC(=O)[C@@H]1CCCN1C(=O)c1cc(COc2cccc3cccnc23)on1
O=c1c2c3c(sc2nc(NCCO)n1Cc1ccco1)CCCCC3
Cc1ccc(C)c(S(=O)(=O)Nc2cc3c4c(c2)CCC(=O)N4CCC3)c1
COc1ccccc1Nc1cc(C(=O)NCc2cccnc2)c2ccccc2n1
Cc1c(C(=O)N(C)C(C)c2ccccn2)oc2c(F)cccc12 (stereo unspecified)
CCOC(=O)c1c(C)[nH]c(C)c1C(=O)COC(=O)c1sccc1C
CCOC(=O)c1c(C)n(-c2ccccc2)c2ccc(OCCN(C)C)cc12
COC(=O)CSc1ncnc2scc(-c3ccccc3)c12
COc1ccc(C2=Nn3c(nnc3-c3ccccc3)SC2)cc1OC
CC(CCc1ccco1)NC(=O)c1cccc2c1C(=O)N(C1CCCCC1)C2 (stereo unspecified)
COc1cc2c(cc1OC)C(C)N(C(=O)C1COc3ccccc3O1)CC2 (stereo unspecified)
COc1ccc(-c2nnc(OCc3nc4ccccc4n3C)c3ccccc23)cc1
COc1ccc(-c2cc(C(=O)N3CCCC(C(F)(F)F)C3)c3ccccc3n2)cc1OC (stereo unspecified)
CCOC(=O)c1cn(-c2ccccc2)nc1-c1ccncc1
COc1cc(-c2nc(Cc3ccccc3Cl)no2)cc(OC)c1OC
CN(C)c1ncnc2sc(-c3ccccc3)cc12
COC(=O)c1ccc(CSc2nnc3nc(C)cc(C)n23)cc1
COc1ccc(-c2nc(C#N)c(NC(C)c3ccccc3)o2)cc1OC (stereo unspecified)
CC(=O)Nc1cc(-c2ccccc2Cl)cn2c(-c3ccc(S(C)(=O)=O)cc3)cnc12
O=[N+]([O-])c1cnccc1NC1CCCCC1
COc1ccc(-c2nc(C#N)c(NCc3ccc(C)cc3)o2)cc1OC
CCOC(=O)c1c(C)[nH]c2cc(Br)c(O)cc12
CCCc1cc(-c2ccc(O)c(OCC)c2)c(C#N)c(N)n1
CCOC(=O)c1nnn(-c2nonc2N)c1-c1cccs1
COC(=O)CCSCC(=O)N1N=C(c2ccc(OC)cc2)CC1c1cccc(OC)c1OC (stereo unspecified)
COc1cc(SC)ccc1C(=O)OCc1nc2ccsc2c(=O)[nH]1
CCOc1ccc(Br)cc1S(=O)(=O)Nc1ccc(C(=O)OCC(=O)N(C)c2ccccc2)cc1
COc1ccc(/C=N/n2c(-c3ccc(C)cc3)n[nH]c2=S)cc1OC
COc1ccc(C2=Nn3c(nnc3-c3ccco3)SC2)cc1
NS(=O)(=O)c1cccc(NC(=O)Nc2ccccc2)c1
COc1ccc(Cn2c(SCC#N)nc3ccc(N4CCOCC4)cc3c2=O)cc1
CCOCCCn1c(=NC(=O)c2cccnc2)c(C(=O)OCC)cc2c(=O)n3ccccc3nc21
c1ccc(Cn2nnc3c(N4CCC5(CC4)OCCO5)ncnc32)cc1
CCOC(=O)n1c(=O)n(Cc2ccccc2Cl)c2ccccc21
COc1cccc(OCCNc2cc(N3CCOCC3)ccc2[N+](=O)[O-])c1
CCc1ccc(C(=O)COC(=O)c2cc([N+](=O)[O-])ccc2N2CCOCC2)cc1
CCOc1ncccc1C(=O)OCc1ccc(C(=O)OC)o1
CCC(=O)Nc1sc2c(c1C#N)CCCCC2
C=CCN1N=C(c2ccc(Cl)s2)CSC1=O
CC(=O)c1oc2ccccc2c1NC(=O)CN1CCCCC1
CC(C)Cn1cnc2c(SCc3ccccc3F)nc(N)nc21
CCOC(=O)c1sc(NC(=O)C2=COCCO2)c(C#N)c1C
CCOc1ccc(C(C)=O)cc1COC(=O)CCc1cc(OC)c(OC)c(OC)c1
CCOC(=O)c1c(NC2OC(=O)c3c2ccc(OC)c3OC)sc(C(=O)OC(C)(C)C)c1C (stereo unspecified)
CCOc1ccc(-c2nnc3n2N=C(c2ccc(OC)cc2)CS3)cc1
CSc1nnc(C)c(/C=C/Nc2ccc(F)cc2)n1
COc1ccc(-c2cc(C3CC3)nc(N)c2C#N)cc1
COc1cc2c(cc1OC)C1=C(C#N)CCC(=NC(=O)c3ccc(Cl)cc3)N1CC2
CC1CN(c2nc(N(C)c3ccccc3)nc(N)c2[N+](=O)[O-])CC(C)O1 (stereo unspecified)
CCc1ccc(C(=O)COC(=O)c2cc([N+](=O)[O-])ccc2NCCO)cc1
CC(=O)Nc1nc(CC(C)C)cc2c1c(=O)oc1ccccc12
N#Cc1c(-c2ccc(F)cc2)noc1N
Cc1nn(-c2ccccc2)c(Cl)c1/C=N/NC(N)=O
COCc1cccc(-c2csc(C(C)(O)c3cccc(F)c3)n2)c1 (stereo unspecified)
COc1ccc(CSc2nnnn2-c2ccccc2)cc1
CCOC(=O)c1c(NC(=O)Cc2ccccc2)sc2c1CCN(CC)C2
CCOC(=O)c1sc(NC(=O)/C=C/c2cnn(CC)c2C)c(C(=O)OCC)c1C
COc1ccccc1N1CCN(C(=O)/C=C/c2ccco2)CC1
Cc1c(C)n(Cc2ccccc2)c2ncnc(NCCO)c12
